Measured values published in ChEMBL document CHEMBL1961873, “Compounds: GSK PKIS; Assays: Nanosyn kinase panel” (2012).

How the values were obtained:
[1] = target: T1, Ephrin type-B receptor 2 (Homo sapiens) (UniProt P29323); settings: at 1 µM
T1 sequence (whole entry): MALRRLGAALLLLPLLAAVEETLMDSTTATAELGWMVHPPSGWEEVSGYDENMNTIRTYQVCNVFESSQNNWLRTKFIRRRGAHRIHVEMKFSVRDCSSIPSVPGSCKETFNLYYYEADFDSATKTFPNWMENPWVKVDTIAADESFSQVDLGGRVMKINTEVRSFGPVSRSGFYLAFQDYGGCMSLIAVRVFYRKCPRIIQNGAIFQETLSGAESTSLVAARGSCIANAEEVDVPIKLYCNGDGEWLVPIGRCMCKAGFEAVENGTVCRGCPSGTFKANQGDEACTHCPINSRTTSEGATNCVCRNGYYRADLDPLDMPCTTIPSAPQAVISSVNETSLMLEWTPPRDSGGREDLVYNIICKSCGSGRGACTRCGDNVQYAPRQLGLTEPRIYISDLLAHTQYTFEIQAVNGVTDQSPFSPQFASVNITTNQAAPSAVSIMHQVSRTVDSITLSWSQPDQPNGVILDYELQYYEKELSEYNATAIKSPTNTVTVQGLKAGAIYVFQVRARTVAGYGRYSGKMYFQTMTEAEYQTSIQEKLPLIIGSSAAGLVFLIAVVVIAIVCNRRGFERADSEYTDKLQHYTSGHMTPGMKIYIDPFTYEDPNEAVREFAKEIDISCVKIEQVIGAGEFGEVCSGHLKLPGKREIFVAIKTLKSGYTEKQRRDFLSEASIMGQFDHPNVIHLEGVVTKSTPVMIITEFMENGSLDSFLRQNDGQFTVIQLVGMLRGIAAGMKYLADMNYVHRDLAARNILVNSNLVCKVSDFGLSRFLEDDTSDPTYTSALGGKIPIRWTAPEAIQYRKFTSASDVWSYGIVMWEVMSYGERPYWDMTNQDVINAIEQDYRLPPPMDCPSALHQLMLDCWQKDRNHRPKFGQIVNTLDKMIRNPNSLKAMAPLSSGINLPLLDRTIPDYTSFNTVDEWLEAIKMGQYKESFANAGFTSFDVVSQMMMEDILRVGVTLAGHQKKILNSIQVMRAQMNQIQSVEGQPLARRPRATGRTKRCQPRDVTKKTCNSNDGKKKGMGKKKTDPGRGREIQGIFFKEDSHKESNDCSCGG

[2] = target: T2, Ephrin type-B receptor 3 (Homo sapiens) (UniProt P54753); settings: at 0.1 µM
T2 sequence (whole entry): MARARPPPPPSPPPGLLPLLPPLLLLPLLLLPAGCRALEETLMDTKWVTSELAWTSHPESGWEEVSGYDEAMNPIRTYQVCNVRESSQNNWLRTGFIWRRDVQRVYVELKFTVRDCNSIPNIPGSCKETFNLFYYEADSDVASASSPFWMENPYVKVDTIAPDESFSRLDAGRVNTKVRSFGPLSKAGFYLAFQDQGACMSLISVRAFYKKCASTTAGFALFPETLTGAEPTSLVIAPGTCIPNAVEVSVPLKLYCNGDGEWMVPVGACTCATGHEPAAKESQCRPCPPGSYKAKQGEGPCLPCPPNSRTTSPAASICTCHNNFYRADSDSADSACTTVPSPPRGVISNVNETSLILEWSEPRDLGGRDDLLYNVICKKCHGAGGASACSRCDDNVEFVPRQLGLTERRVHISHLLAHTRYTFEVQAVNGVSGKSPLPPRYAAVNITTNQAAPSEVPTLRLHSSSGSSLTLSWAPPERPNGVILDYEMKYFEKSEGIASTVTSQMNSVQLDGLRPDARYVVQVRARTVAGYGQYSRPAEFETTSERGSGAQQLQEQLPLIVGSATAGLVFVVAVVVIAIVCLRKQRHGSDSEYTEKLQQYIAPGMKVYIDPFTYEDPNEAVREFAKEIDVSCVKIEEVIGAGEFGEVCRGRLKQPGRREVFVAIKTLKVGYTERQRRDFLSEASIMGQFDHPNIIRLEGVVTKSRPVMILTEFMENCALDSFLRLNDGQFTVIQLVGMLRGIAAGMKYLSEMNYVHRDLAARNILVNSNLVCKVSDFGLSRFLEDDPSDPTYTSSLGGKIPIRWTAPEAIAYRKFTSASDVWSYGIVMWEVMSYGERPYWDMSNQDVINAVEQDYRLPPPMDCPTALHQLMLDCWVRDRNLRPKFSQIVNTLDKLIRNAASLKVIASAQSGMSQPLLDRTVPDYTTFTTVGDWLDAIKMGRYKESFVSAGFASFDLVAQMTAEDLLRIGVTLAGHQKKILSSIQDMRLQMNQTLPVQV

[3] = target: T2, Ephrin type-B receptor 3 (Homo sapiens); settings: at 1 µM
[4] = target: T3, Ephrin type-B receptor 4 (Homo sapiens) (UniProt P54760); settings: at 0.1 µM
T3 sequence (whole entry): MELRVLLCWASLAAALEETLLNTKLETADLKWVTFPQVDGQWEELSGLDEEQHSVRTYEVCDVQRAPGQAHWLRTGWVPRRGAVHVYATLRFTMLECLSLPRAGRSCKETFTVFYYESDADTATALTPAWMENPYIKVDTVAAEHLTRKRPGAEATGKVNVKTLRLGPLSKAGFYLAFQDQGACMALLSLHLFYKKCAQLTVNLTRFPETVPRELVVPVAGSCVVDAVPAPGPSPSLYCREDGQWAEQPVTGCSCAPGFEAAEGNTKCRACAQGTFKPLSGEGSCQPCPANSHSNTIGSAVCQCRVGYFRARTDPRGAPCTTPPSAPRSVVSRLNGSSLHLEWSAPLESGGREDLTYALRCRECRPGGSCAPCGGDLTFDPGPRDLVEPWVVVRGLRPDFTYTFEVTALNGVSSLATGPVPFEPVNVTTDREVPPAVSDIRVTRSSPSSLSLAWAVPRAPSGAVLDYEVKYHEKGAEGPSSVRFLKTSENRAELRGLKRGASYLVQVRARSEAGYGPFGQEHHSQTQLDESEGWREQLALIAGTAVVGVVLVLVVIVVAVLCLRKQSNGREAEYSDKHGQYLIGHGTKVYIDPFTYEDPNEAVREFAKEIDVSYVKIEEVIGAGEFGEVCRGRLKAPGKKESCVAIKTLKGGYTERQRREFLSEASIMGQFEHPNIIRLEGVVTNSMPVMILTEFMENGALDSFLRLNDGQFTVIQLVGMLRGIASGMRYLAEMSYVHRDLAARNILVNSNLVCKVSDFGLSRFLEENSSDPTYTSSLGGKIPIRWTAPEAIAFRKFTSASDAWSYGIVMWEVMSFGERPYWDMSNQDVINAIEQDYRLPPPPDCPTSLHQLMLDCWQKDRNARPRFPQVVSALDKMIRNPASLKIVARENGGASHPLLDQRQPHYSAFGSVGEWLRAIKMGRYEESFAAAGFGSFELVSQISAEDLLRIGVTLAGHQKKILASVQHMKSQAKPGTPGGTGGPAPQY

[5] = target: T3, Ephrin type-B receptor 4 (Homo sapiens); settings: at 1 µM
[6] = target: Receptor tyrosine-protein kinase erbB-2 (Homo sapiens) (UniProt P04626); settings: at 0.1 µM
[7] = target: Receptor tyrosine-protein kinase erbB-2 (Homo sapiens) (UniProt P04626); settings: at 1 µM
[8] = target: Receptor tyrosine-protein kinase erbB-4 (Homo sapiens) (UniProt Q15303); settings: at 0.1 µM
[9] = target: Receptor tyrosine-protein kinase erbB-4 (Homo sapiens) (UniProt Q15303); settings: at 1 µM
[10] = target: Tyrosine-protein kinase Fer (Homo sapiens) (UniProt P16591); settings: at 0.1 µM
[11] = target: Tyrosine-protein kinase Fer (Homo sapiens) (UniProt P16591); settings: at 1 µM
[12] = target: Tyrosine-protein kinase Fes/Fps (Homo sapiens) (UniProt P07332); settings: at 0.1 µM
[13] = target: Tyrosine-protein kinase Fes/Fps (Homo sapiens) (UniProt P07332); settings: at 1 µM
[14] = target: Fibroblast growth factor receptor 1 (Homo sapiens) (UniProt P11362); settings: at 0.1 µM
[15] = target: Fibroblast growth factor receptor 1 (Homo sapiens) (UniProt P11362); settings: at 1 µM
[16] = target: Fibroblast growth factor receptor 2 (Homo sapiens) (UniProt P21802); settings: at 0.1 µM
[17] = target: Fibroblast growth factor receptor 2 (Homo sapiens) (UniProt P21802); settings: at 1 µM
[18] = target: Fibroblast growth factor receptor 3 (Homo sapiens) (UniProt P22607); settings: at 0.1 µM
[19] = target: Fibroblast growth factor receptor 3 (Homo sapiens) (UniProt P22607); settings: at 1 µM
[20] = target: Fibroblast growth factor receptor 4 (Homo sapiens) (UniProt P22455); settings: at 0.1 µM;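 also: values are mean percent inhibition of FGFR4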
Sequence of Fibroblast growth factor receptor 4 (Homo sapiens) (P22455 22-802 limits assumed): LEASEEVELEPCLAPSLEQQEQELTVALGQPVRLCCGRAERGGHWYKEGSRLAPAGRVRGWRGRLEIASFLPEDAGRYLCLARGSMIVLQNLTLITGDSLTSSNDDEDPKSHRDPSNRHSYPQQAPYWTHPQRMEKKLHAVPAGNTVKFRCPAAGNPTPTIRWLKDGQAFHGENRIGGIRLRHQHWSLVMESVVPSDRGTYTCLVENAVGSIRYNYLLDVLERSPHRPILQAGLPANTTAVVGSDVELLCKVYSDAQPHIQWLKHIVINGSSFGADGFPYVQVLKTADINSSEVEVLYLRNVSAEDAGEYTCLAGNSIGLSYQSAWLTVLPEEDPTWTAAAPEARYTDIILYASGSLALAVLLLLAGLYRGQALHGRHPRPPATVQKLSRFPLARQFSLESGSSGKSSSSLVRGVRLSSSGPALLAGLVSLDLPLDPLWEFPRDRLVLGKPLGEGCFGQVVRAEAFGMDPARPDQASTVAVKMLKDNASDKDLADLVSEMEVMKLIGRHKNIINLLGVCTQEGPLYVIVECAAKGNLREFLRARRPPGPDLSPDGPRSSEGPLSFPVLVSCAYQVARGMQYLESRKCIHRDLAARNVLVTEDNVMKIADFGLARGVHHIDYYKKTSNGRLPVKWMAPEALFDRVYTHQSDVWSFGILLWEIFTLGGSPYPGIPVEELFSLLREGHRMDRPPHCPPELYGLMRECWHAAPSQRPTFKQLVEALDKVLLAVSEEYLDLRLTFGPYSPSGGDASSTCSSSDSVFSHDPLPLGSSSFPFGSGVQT

Sequence of Tyrosine-protein kinase Fes/Fps (Homo sapiens) (P07332 whole entry): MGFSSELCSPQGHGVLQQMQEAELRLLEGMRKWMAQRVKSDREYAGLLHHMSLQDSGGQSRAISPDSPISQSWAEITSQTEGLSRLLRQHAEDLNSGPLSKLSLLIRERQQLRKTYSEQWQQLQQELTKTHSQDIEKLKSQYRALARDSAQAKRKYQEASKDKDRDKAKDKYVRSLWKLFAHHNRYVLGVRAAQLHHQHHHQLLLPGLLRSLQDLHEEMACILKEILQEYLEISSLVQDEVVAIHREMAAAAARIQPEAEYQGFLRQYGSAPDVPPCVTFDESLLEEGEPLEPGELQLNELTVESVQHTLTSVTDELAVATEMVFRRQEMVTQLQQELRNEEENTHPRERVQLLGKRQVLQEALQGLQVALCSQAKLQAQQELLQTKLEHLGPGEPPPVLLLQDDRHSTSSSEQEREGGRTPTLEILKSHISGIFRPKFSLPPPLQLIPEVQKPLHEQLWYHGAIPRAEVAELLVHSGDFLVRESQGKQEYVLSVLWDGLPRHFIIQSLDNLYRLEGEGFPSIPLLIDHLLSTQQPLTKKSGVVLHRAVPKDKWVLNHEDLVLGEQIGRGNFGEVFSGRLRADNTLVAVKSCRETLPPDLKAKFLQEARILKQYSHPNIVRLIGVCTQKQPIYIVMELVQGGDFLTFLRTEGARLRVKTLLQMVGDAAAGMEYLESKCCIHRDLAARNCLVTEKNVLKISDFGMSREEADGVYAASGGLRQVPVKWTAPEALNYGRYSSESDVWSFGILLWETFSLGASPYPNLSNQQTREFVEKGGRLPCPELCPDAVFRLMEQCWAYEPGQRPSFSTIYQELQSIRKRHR
Sequence of Receptor tyrosine-protein kinase erbB-2 (Homo sapiens) (P04626 whole entry): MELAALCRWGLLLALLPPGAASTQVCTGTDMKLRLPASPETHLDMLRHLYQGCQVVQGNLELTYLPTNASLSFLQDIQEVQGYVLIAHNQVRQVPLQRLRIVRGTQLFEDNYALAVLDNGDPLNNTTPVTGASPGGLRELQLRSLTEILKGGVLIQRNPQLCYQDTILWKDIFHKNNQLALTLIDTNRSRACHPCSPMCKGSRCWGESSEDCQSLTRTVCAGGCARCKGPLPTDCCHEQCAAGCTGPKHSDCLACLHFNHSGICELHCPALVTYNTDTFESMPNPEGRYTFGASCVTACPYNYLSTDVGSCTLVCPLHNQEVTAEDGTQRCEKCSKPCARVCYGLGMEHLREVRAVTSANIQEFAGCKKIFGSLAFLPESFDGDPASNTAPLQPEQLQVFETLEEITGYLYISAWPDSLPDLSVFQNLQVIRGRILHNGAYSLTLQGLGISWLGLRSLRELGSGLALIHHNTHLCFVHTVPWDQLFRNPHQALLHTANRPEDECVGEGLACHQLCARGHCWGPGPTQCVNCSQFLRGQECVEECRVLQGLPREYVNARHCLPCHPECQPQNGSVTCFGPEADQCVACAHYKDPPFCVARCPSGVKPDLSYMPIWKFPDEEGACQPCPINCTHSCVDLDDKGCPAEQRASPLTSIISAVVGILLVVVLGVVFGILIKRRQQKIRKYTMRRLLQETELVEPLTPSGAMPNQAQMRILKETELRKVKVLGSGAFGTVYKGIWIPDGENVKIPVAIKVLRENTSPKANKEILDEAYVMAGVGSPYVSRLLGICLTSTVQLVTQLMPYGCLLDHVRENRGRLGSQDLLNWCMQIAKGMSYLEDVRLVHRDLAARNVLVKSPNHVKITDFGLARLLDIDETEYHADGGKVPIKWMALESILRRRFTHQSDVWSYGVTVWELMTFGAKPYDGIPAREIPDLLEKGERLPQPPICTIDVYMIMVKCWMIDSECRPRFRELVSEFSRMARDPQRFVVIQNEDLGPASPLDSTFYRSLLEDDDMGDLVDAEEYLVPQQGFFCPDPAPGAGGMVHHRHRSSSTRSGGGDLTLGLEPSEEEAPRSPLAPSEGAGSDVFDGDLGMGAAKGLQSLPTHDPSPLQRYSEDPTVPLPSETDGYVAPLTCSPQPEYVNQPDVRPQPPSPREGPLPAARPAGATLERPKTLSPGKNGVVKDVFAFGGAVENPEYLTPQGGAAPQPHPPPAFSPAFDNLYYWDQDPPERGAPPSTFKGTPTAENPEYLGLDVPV
Sequence of Fibroblast growth factor receptor 2 (Homo sapiens) (P21802 22-821 limits assumed): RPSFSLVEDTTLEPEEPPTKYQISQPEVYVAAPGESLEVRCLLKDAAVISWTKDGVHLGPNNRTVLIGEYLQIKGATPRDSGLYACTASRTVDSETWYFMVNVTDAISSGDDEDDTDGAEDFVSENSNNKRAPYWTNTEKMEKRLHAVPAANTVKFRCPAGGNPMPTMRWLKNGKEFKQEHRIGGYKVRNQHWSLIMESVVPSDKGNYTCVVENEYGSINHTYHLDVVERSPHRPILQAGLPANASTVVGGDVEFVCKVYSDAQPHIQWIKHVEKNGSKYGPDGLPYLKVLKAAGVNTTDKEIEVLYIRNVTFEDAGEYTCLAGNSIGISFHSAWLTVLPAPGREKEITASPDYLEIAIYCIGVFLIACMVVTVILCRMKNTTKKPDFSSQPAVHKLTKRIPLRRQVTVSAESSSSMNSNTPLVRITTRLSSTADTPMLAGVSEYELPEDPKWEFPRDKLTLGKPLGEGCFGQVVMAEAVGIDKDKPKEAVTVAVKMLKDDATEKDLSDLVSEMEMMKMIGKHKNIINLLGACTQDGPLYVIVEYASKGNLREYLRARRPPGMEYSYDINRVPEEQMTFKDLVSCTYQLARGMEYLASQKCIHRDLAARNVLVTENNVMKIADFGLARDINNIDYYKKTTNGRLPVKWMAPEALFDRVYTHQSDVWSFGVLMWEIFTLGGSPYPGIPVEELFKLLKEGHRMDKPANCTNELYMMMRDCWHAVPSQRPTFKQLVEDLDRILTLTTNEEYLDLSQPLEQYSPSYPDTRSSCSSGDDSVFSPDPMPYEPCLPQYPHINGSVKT
Sequence of Fibroblast growth factor receptor 1 (Homo sapiens) (P11362 22-822 limits assumed): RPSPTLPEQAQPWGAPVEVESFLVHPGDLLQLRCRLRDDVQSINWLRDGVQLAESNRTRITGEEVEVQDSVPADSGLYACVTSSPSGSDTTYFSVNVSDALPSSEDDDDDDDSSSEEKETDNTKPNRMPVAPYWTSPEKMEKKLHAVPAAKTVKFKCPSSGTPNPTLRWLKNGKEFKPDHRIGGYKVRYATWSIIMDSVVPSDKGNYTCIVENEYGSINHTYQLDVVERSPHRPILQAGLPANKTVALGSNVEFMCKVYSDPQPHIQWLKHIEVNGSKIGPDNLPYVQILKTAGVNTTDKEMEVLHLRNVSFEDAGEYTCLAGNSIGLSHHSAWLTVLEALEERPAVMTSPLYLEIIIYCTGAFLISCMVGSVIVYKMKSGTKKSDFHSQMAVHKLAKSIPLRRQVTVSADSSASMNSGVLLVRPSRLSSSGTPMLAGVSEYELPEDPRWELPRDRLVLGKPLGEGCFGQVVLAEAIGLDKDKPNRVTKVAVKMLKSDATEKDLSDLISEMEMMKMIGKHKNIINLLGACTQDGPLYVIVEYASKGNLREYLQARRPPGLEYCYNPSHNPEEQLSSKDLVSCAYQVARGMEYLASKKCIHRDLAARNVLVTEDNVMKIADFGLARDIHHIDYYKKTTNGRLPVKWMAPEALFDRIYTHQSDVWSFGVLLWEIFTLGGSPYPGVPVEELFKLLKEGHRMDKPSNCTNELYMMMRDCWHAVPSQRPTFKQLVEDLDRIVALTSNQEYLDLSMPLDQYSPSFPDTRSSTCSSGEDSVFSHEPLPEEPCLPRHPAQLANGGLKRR

O=C(Nc1ccc(Oc2ccc3[nH]c(NC(=O)c4ccco4)nc3c2)cc1)Nc1cc(C(F)(F)F)ccc1F
inhibition [1]: 78.3% | inhibition [2]: 2.25% | inhibition [3]: 24.2% | inhibition [4]: 8.82% | inhibition [5]: 63.8% | inhibition [6]: -0.1% | inhibition [7]: -0.1% | inhibition [8]: -1.74% | inhibition [9]: -5.16% | inhibition [10]: 3.08% | inhibition [11]: 5.37% | inhibition [12]: 0.02% | inhibition [13]: 0.11% | inhibition [14]: -3.4% | inhibition [15]: 9.84% | inhibition [16]: -3.04% | inhibition [17]: 33.2% | inhibition [18]: -0.92% | inhibition [19]: 7.51% | inhibition [20]: -1.82%

Cc1ccc(Nc2ccnc(Nc3cccc(C(N)=O)c3)n2)cc1O
inhibition [1]: 38.6% | inhibition [2]: 0.29% | inhibition [3]: -0.39% | inhibition [4]: 2.22% | inhibition [5]: 29.1% | inhibition [6]: 2.41% | inhibition [7]: 5.7% | inhibition [8]: 6.84% | inhibition [9]: 20.2% | inhibition [10]: 4.75% | inhibition [11]: 23.4% | inhibition [12]: 2.5% | inhibition [13]: 10.7% | inhibition [14]: 4.6% | inhibition [15]: 34.8% | inhibition [16]: 1.51% | inhibition [17]: 26.6% | inhibition [18]: 3.55% | inhibition [19]: 18.4% | inhibition [20]: -3.61%

COc1cc2ncnc(Nc3ccc4c(cnn4Cc4ccccc4)c3)c2cc1OC
inhibition [1]: 7.52% | inhibition [2]: 2.93% | inhibition [3]: 4.39% | inhibition [4]: 1.36% | inhibition [5]: 2.63% | inhibition [6]: 32.4% | inhibition [7]: 83% | inhibition [8]: 83.7% | inhibition [9]: 94% | inhibition [10]: 0.84% | inhibition [11]: 7.92% | inhibition [12]: 2.06% | inhibition [13]: 2% | inhibition [14]: -0.45% | inhibition [15]: 3.82% | inhibition [16]: 3.33% | inhibition [17]: 7.69% | inhibition [18]: 3.3% | inhibition [19]: 3.13% | inhibition [20]: -0.15%

CC(C)c1ccc(Nc2nccc(-c3cnn4ncccc34)n2)cc1
inhibition [1]: 14.4% | inhibition [2]: 6.52% | inhibition [3]: 2.55% | inhibition [4]: 4.64% | inhibition [5]: 2.76% | inhibition [6]: 0.95% | inhibition [7]: 3.22% | inhibition [8]: 8.58% | inhibition [9]: 11.6% | inhibition [10]: 5.74% | inhibition [11]: 16% | inhibition [12]: 5.26% | inhibition [13]: 25.5% | inhibition [14]: 4.84% | inhibition [15]: 4.17% | inhibition [16]: 0.37% | inhibition [17]: 7.86% | inhibition [18]: 7.5% | inhibition [19]: 6.25% | inhibition [20]: 2.11%

OCc1ccc(-c2nc(-c3ccccn3)c(-c3ccc4c(c3)OCO4)[nH]2)cc1
inhibition [1]: 11.4% | inhibition [2]: 5.72% | inhibition [3]: 3.87% | inhibition [4]: 4.58% | inhibition [5]: 4.09% | inhibition [6]: 0.45% | inhibition [7]: -3.06% | inhibition [8]: 11.6% | inhibition [9]: 12.7% | inhibition [10]: 2.2% | inhibition [11]: 5.49% | inhibition [12]: 3.6% | inhibition [13]: 4.6% | inhibition [14]: 5.91% | inhibition [15]: 5.71% | inhibition [16]: 5.49% | inhibition [17]: 10.1% | inhibition [18]: 6.26% | inhibition [19]: 7.28% | inhibition [20]: 0.04%

Cc1ccc2c(-c3ccnc(Nc4cccc(C(F)(F)F)c4)n3)c(-c3ccccc3)nn2n1
inhibition [1]: 51.7% | inhibition [2]: 3.61% | inhibition [3]: 9.16% | inhibition [4]: 7.62% | inhibition [5]: 46.4% | inhibition [6]: 5.37% | inhibition [7]: 37.7% | inhibition [8]: 40.4% | inhibition [9]: 79% | inhibition [10]: -8.28% | inhibition [11]: 43.3% | inhibition [12]: 3.67% | inhibition [13]: 5.17% | inhibition [14]: 5.59% | inhibition [15]: 8.78% | inhibition [16]: 6.45% | inhibition [17]: 9.52% | inhibition [18]: 7.84% | inhibition [19]: 6.97% | inhibition [20]: 2.15%

COC(=O)c1cncc(/C=C/c2c(C)cc(O)cc2C)c1
inhibition [1]: 56.4% | inhibition [2]: 6.09% | inhibition [3]: 11.8% | inhibition [4]: 6.99% | inhibition [5]: 38.7% | inhibition [6]: 1.31% | inhibition [7]: 2.82% | inhibition [8]: 7.72% | inhibition [9]: 10% | inhibition [10]: 2.19% | inhibition [11]: 2% | inhibition [12]: 1.96% | inhibition [13]: 3.05% | inhibition [14]: 4.08% | inhibition [15]: 0.61% | inhibition [16]: 4.05% | inhibition [17]: 7.59% | inhibition [18]: 6.59% | inhibition [19]: 4.87% | inhibition [20]: -1.32%

N#Cc1c(NC(=O)c2ccccc2F)sc2c1CCCC2
inhibition [1]: -0.34% | inhibition [2]: 3.63% | inhibition [3]: 0.77% | inhibition [4]: -2.29% | inhibition [5]: 0.07% | inhibition [6]: -3.55% | inhibition [7]: 1.39% | inhibition [8]: -2.08% | inhibition [9]: 0.66% | inhibition [10]: -1.19% | inhibition [11]: 1.99% | inhibition [12]: -0.84% | inhibition [13]: -1.66% | inhibition [14]: -6.27% | inhibition [15]: -0.77% | inhibition [16]: -3.13% | inhibition [17]: -2.53% | inhibition [18]: -2.94% | inhibition [19]: -1.6% | inhibition [20]: 1.12%
